# TGFb SMAD3 inh – TGF-b pathway inhibition; HepG2 CAGA-GFP TGF-b/SMAD3 reporter, GFP fluorescence, 18 h; TGF-beta stimulated, 500 pg/mL final; Potency, µM (series often up to 46.1 µM), for the others: top-dose activity, negative = inhibition, actives largely listed as inhibitors; 1.2% of 410,000 active; AID 588855; further: on the % scale 0 is the no-effect control and ±100 the full control effect; nearly all actives have a fitted effect of over 65% in size
#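 Cell-based qHTS in HEPG2 carrying a CAGA-GFP Smad reporter; compounds added before 500 pg/mL final TGF-beta, 18 h incubation at 37 degrees C, GFP fluorescence quantified per cell by imaging cytometry.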
# TDP1 cell CPT – growth inhibition of DT40 Tdp1-/-;hTDP1 cells with camptothecin (screen for TDP1 inhibitors); chicken DT40 Tdp1-/-;hTDP1 cells + 20 nM CPT, ATP luminescence, 48 h; Potency, µM (top dose mostly 46.2 µM), for the others: top-dose activity change, negative = growth inhibition, actives largely listed as inhibitors; 12% of 420,000 active; further: on the % scale 0 is the no-effect control and ±100 the full control effect; nearly all actives have a fitted effect of over 55% in size
#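 Chicken DT40 Tdp1-/- cells stably complemented with human TDP1 were seeded at 400 cells/well in medium containing 20 nM camptothecin, exposed to pin-transferred compounds, and grown at 37 °C for at least 48 hr. Viability was read as ATP luminescence.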
# DT40 TDP1 no CPT – qHTS for Inhibitors of human tyrosyl-DNA phosphodiesterase 1 (TDP1): qHTS in cells in absence of CPT | DT40 Tdp1-/- hTDP1 cells, no CPT, ATP luminescence, 48 h | Potency, µM (top dose mostly 46.2 µM), without a hit: at the top dose activity change, negative = growth inhibition, hits mostly inhibitors | 15% of 420,000 active; further: on the % scale 0 is the no-effect control and ±100 the full control effect; nearly all actives have a fitted effect of over 55% in size
#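 Luminescent ATP content (CellTiter-Glo) served as the growth readout. Knockout chicken DT40 cells expressing human TDP1 were exposed to compounds without camptothecin for a minimum 48 hr at 37 °C.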
# ATXN2 expr inh – ATXN2 expression inhibition; Potency, µM (top dose mostly 57 µM), inactives show at the top dose activity change, negative = inhibition, usual class: inhibitors; AID 1745845; HEK-293 ATXN2-luciferase reporter, luminescence, 24 h; 0.72% of 360,000 active; further: on the % scale 0 is the no-effect control and ±100 the full control effect; nearly all actives have a fitted effect of over 55% in size
#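 ATXN2-luciferase reporter cells (luciferase flanked by upstream and downstream ATXN2 gene portions) were treated 24 h at 37 °C with compounds at up to 57 uM. SteadyGlo luminescence gave expression; GF-AFC fluorescence gave viability.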
# ATXN viability – reduces viability in counter-screen for ATXN expression inhibitors | Potency, µM (top dose mostly 56.7 µM), most hits filed as cytotoxic | S2 cells (HEK-293 line with an ATXN2-luciferase reporter) viability, CellTiter-Fluor protease fluorescence, 24 h | 0.49% of 400,000 active; further: nearly all actives have a fitted effect of over 40% in size
# HepG2 viability – HepG2 cytotoxicity, counter-screen for TGF-b inhibitors | HepG2 CAGA-GFP viability, ATP luminescence, 18 h | Potency, µM (doses to about 46.1 µM), inactives show top-dose activity change, negative = cytotoxicity, usual class: cytotoxic | 0.76% of 410,000 active | AID 588856
#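 CellTiter-Glo luminescence gave cytotoxicity after 18 hours at 37 degrees C. The cells were HepG2 CAGA-GFP in 1% FBS DMEM, stimulated with 500 pg/mL TGF-beta after compound addition. %Activity was normalised to no-cell wells (complete cell-killing) and DMSO (no toxicity), and curves were fitted and classified.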
# An asterisk follows results filed as active; i = inactive; ? = inconclusive; nt = no result shown. Only some compounds are listed: those with a hit (about 17% of all), similar ones and a draw of the others. The call rests on the fitted dose curve; in most records, active means well fitted curve in the direction sought with a large enough effect; inconclusive means small, poorly fitted or top-dose-only effect, or another doubt; inactive means no such curve, though single readings can be large; an effect the other way counts as inactive or inconclusive. Potency means the concentration at half of the fitted maximal effect.
SMILES,TGFb SMAD3 inh,TDP1 cell CPT,DT40 TDP1 no CPT,ATXN2 expr inh,ATXN viability,HepG2 viability
O=C(CCCN1C(=O)/C(=C/c2cccs2)SC1=S)Nc1cccc(O)c1,?,21µM*,16µM*,22%,?,-37%
COc1ccc(-c2cc(=O)oc3cc(OCC(=O)NCC4CCC(C(=O)O)CC4)ccc23)cc1 (centres undefined),3%,2%,-1%,5%,i,1%
COCCNC(=O)C(c1ccc(F)cc1)N(Cc1cccs1)C(=O)CCC(=O)Nc1ccccn1 (centres undefined),-4%,-2%,-6%,6%,i,-17%
Cc1ccc(Nc2cc(C(=O)NC3CCCC3)c3ccccc3n2)cc1C,?,13µM*,15µM*,-1%,i,0%
Cc1ccccc1-c1nccc(NCCN2CCOCC2)n1,nt,-6%,8%,nt,nt,nt
O=C(c1cnc2n(c1=O)CCS2)N1CCN(C(c2ccccc2)c2ccc(Cl)cc2)CC1 (centres undefined),-12%,12µM*,21µM*,?,?,-27%
Cc1cccc(C)c1-c1ccc(CN2C(CC(C)C)C(=O)N(Cc3cn(CCO)nn3)CCS2(=O)=O)cc1 (centres undefined),?,?,?,28µM*,32µM*,-84%
O=C(c1ccccn1)N1CCCC(N2CCN(c3cccc(C(F)(F)F)c3)CC2)C1 (centres undefined),-10%,?,15µM*,-7%,i,-9%
C[C@@H](C(=O)N1CCN(C(=O)OC(C)(C)C)CC1)n1cc(CCCN=C(NC(=O)OC(C)(C)C)NC(=O)OC(C)(C)C)nn1,-12%,?,?,8%,i,-12%
CCC(C)c1ccc(NC(=S)NC2CCN(Cc3ccccc3)CC2)cc1 (centres undefined),10µM*,8.2µM*,7.3µM*,?,?,14µM*
O=C(CCc1ccccc1)NC1CC(=O)N(c2ccccc2)C1 (centres undefined),-2%,-16%,23%,nt,nt,-2%
N#Cc1cc2c(nc1SCc1ccccc1)CCCCC2,0%,18µM*,21µM*,31%,i,0%
CCOC(=O)c1sc2ccccc2c1S(=O)(=O)Nc1ccc(CC)cc1,?,?,23µM*,-32%,i,-38%
COc1ccccc1N1CCN(C(C)C(=O)Nc2ccc(S(=O)(=O)N3CCOCC3)cc2)CC1 (centres undefined),-9%,?,13µM*,-10%,i,9%
Cc1nn(S(=O)(=O)c2ccc(F)cc2)c(C)c1S(=O)(=O)N1CCOCC1,-6%,-1%,9%,0%,i,5%
COc1ccc(/C=N/NC(=O)c2[nH]nc3c2CCc2ccccc2-3)cc1OC,-31%,6.5µM*,2.6µM*,-7%,?,-26%
O=S(=O)(c1ccc(F)cc1)N(Cc1nc(-c2ccccc2)no1)C1CCCCC1,-30%,?,16µM*,nt,nt,-19%
Cc1nn(Cc2ccc(C(=O)Nc3ccccc3C(F)(F)F)o2)c(C)c1Br,?,?,?,nt,nt,-17%
c1ccc2c(c1)N1CCCN=C1N2CCN1CCCCC1,20%,-26%,6%,2%,i,-21%
CCc1c(Cl)nc(N)nc1Nc1ccccc1C,?,?,?,-22%,i,0%
O=C(CN1C(=O)/C(=C\c2cccc(Br)c2)Oc2ccccc21)NCCCN1CCOCC1,12%,?,18µM*,?,nt,-25%
Cc1cccc(C)c1Nc1c(-c2ccc(N3CCOCC3)cc2)nc2ncccn12,0%,21µM*,21µM*,2%,?,-88%
CCCNC(=O)CSc1c(CCC)cnc2c1c(=O)n(C)c(=O)n2C,4%,0%,-6%,0%,i,-1%
O=c1c2ccccc2nc(-c2ccc(Cl)cc2)n1CCCCOc1ccc(F)cc1,4%,-19%,-10%,6%,i,-16%
O=C(OCC#Cc1c(COC(=O)c2ccccc2)nnn1Cc1ccccc1)c1ccccc1,1%,18µM*,?,-14%,i,5%
SMILES,TGFb SMAD3 inh,TDP1 cell CPT,DT40 TDP1 no CPT,ATXN2 expr inh,ATXN viability,HepG2 viability
COc1cccc(CNc2ccccc2O)c1OCc1ccccc1F,-16%,23µM*,?,-13%,i,-1%
COC(=O)C1(C)NC(c2cccc(C)c2)C2C(=O)N(c3ccccc3)C(=O)C21 (centres undefined),-26%,-1%,3%,nt,i,-40%
CCCCn1c(-c2ccc(F)c(F)c2)nc2cc3[nH]c(=O)c(C(C)C)nc3cc21,?,21µM*,21µM*,-7%,i,-22%
CCCn1nnnc1SCC(=O)N(C(C)C)C(C)C,-4%,3%,-18%,0%,i,-3%
O=C(c1ccc(F)cc1)C(CCCCCC(CN1CCOCC1)C(=O)c1ccc(F)cc1)CN1CCOCC1 (centres undefined),-2%,?,18µM*,-11%,i,-26%
CCc1cccc(CC)c1NC(=O)COC(=O)c1ccccc1-c1nc2ccccc2s1,?,21µM*,16µM*,-11%,i,-21%
CCCCCCc1ccc(N2C[C@H](CCCCC)[C@@H](CC(=O)NCc3ccccc3)C2=O)cc1,20%,14µM*,18µM*,2%,?,2%
COc1ccc(C(N)c2csc(Nc3cc(Oc4ccccc4)ncn3)n2)cc1 (centres undefined),?,23µM*,23µM*,?,?,-96%
Cc1ccc(S(=O)(=O)N(C)c2c(C)ccc(S(=O)(=O)N3CCN(C)CC3)c2C)cc1,?,-9%,?,6%,i,-13%
Cc1ccc(/C=C2/Sc3ccc(C(=O)N4CCN(C)CC4)cc3NC2=O)cc1,-3%,23µM*,?,-23%,i,-3%
CN(C)c1ccc(C2Nc3ccccc3C(=O)N2NS(C)(=O)=O)cc1 (centres undefined),-5%,-9%,16%,39%,i,11%
CN1CCN(CCCNC(=O)CCc2nnc3n(Cc4ccccc4Cl)c(=O)c4ccccc4n23)CC1,8%,-18%,0%,nt,i,2%
CC(C)c1ccc(NC(=O)C2(C)Cc3c(-c4ccccc4)ccnc3O2)cc1 (centres undefined),-1%,18µM*,?,-5%,i,-31%
COc1ccc(S(=O)Cc2ccc(C(=O)N3CCN(c4cccc(C)c4C)CC3)o2)cc1 (centres undefined),?,0.58µM*,0.92µM*,nt,?,-2%
O=C(CNC1CCCC1)Nc1ccc(N2CCCCCC2)cc1,12%,?,?,-29%,?,-14%
Cc1ccc(C2=NS(=O)(=O)N(C)C(C(=O)Nc3cc(C)n(CC(=O)N4CCC(C)CC4)n3)=C2)cc1,?,?,21µM*,nt,i,-24%
